From PubChem BioAssay (Tox21)
Inconclusive results are not listed. Activity calls are given as the source filed them. Unless noted, calls follow the shape of the full dose curve.

Experiments:
[1] = qHTS assay to identify small molecule antagonists of the sonic hedgehog signaling (Shh) pathway (AID 1259369); also: nearly all actives have a fitted effect of over 45% in size; also: potency is read from the fitted curve at half-maximal effect
In short: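 NIH/3T3 stable Gli1-Luc clone, 2,000 cells/well, 4hr settle; cpd + conditioned medium 24hr; Luc reagent 30min RT; luminescence.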

[2] = biological target: Estrogen receptor beta (Homo sapiens) (UniProt Q92731); experiment: qHTS assay to identify small molecule agonists of the estrogen receptor beta (ER-beta) signaling pathway (AID 1259377; active = well fitted activation curve with a large enough effect in the signal ratio in the repeat runs, not every such curve was filed as active; the % refers to the signal ratio)
Sequence of Estrogen receptor beta (Homo sapiens) (Q92731 whole entry, looked up, the tested form may be a part): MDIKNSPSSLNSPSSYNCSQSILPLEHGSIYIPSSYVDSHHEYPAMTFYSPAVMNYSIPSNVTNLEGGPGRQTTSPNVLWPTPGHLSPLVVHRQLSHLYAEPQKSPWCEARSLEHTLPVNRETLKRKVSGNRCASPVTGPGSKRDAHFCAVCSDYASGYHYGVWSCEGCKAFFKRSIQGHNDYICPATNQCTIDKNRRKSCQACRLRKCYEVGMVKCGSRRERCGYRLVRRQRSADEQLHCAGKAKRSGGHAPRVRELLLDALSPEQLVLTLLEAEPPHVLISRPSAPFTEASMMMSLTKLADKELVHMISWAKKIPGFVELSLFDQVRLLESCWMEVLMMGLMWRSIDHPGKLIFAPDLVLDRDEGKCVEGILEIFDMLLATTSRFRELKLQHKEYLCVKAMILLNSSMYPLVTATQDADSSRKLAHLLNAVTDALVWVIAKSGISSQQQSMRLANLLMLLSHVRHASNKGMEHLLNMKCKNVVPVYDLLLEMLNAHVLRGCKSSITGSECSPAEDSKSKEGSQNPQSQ
In short: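 Agonist mode cell assay in GripTite HEK293T cells expressing an ER-beta fusion that drives beta-lactamase from an Upstream Activator Sequence; 16 hr compound exposure at 37C, then 2 h LiveBLAzer B/G FRET substrate at room temperature, fluorescence read-out.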

[3] = biological target: Estrogen receptor beta (Homo sapiens) (UniProt Q92731); experiment: qHTS assay to identify small molecule antagonists of the estrogen receptor beta (ER-beta) signaling pathway (AID 1259378; active = well fitted inhibition curve with a large enough effect in the signal ratio in the repeat runs, not every such curve was filed as active; the % refers to the signal ratio)
In short: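 ER-beta-UAS-bla HEK293T cells in 2% charcoal-stripped FBS medium treated with compound plus 1nM final 17-beta-estradiol for 16 hr at 37C. Beta-lactamase reporter read by FRET substrate fluorescence after 2 hours at room temperature.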

[4] = qHTS assay to identify small molecule agonists of the estrogen receptor beta (ER-beta) signaling pathway - cell viability counter screen (AID 1259380; active = well fitted curve in the direction sought with a large enough effect in the repeat runs; an effect the other way counts as inactive or inconclusive; also: nearly all actives have a fitted effect of over 30% in size)
In short: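 Measured: luminescence from CellTiter-Glo after 30 min at room temperature, added to wells already read for the LiveBLAzer FRET reporter (2 hr substrate); ER-beta-UAS-bla HEK293T cells had 16 hr compound treatment at 37C, 5% CO2.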

[5] = qHTS assay to identify small molecule antagonists of the estrogen receptor beta (ER-beta) signaling pathway - cell viability counter screen (AID 1259382; active = well fitted curve in the direction sought with a large enough effect in the repeat runs; an effect the other way counts as inactive or inconclusive; also: series mostly up to about 92 µM; nearly all actives have a fitted effect of over 55% in size)
In short: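 Readout: luminescence, CellTiter-Glo, same wells as bla assay. System: ER-beta-UAS-bla GripTite HEK293T, 2% charcoal-stripped FBS. Exposure: compounds plus 1nM 17-beta-estradiol, 16 hr, 37C.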

[6] = qHTS assay to identify small molecule agonists or antagonists of the thyroid stimulating hormone receptor (TSHR) signaling pathway - wild type cell line counter screen (AID 1259384)
In short: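 Wild-type Hek293 cells, 800/well, 18 h at 37C, then compound with Ro20-1724 for 30 min RT. cAMP by HTRF (cAMP-d2/anti-cAMP cryptate), 1 h RT, fluorescence read. 15 concentrations, triplicates.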

[7] = biological target: Thyrotropin receptor (Homo sapiens) (UniProt P16473); experiment: qHTS assay to identify small molecule antagonists of the thyroid stimulating hormone receptor (TSHR) signaling pathway (AID 1259385); also: nearly all actives have a fitted effect of over 20% in size
Sequence of Thyrotropin receptor (Homo sapiens) (P16473 whole entry, looked up): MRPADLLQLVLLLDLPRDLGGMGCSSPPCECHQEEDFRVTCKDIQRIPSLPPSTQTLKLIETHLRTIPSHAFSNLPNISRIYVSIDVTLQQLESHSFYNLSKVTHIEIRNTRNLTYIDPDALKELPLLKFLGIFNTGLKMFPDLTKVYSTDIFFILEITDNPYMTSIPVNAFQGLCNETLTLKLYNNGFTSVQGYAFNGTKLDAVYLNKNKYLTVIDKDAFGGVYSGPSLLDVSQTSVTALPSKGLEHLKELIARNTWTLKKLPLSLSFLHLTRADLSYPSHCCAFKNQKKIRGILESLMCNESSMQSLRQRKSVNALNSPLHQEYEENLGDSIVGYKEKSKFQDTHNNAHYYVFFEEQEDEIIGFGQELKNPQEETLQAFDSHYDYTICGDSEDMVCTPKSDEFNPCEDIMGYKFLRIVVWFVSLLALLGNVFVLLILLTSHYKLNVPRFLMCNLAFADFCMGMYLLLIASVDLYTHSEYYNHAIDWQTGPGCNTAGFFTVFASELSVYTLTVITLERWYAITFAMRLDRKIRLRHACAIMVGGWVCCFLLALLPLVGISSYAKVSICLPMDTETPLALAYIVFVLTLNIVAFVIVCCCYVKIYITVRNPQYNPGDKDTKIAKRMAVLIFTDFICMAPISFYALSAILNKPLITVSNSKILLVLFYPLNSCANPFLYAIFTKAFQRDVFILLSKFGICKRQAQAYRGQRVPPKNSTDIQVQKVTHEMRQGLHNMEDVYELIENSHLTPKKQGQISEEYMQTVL
In short: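 TSHR-HEK293 cells (800/well) plated 18 h, then compounds with Ro20-1724 and TSH at 1.5 ng/mL final, 30 min at room temperature. cAMP quantified by HTRF (cAMP-d2/anti-cAMP-cryptate, 1 h); 15 concentrations in triplicate.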

[8] = qHTS assay to identify small molecule agonists of the estrogen receptor alpha (ER-alpha) signaling pathway in the presence of an antagonist - cell viability counter screen (AID 1259386; active = well fitted curve in the direction sought with a large enough effect in the repeat runs; an effect the other way counts as inactive or inconclusive;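 also: series mostly up to about 92 µM; cells exposed to compounds for 22 h at 37 °C before the viability read; nearly all actives have a fitted effect of over 30% in size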)
In short: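 The test measures whether compounds kill ER-alpha reporter cells (VM7Luc4E2) under antagonist co-treatment (ICI-182,780, 10.0nM). Fluorescence from CellTiter-Fluor is read after a 22hr exposure.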

[9] = biological target: Progesterone receptor (Homo sapiens) (UniProt P06401); experiment: qHTS assay to identify small molecule agonists of the progesterone receptor (PR) signaling pathway (AID 1346784); also: nearly all actives have a fitted effect of over 30% in size
Sequence of Progesterone receptor (Homo sapiens) (P06401 whole entry, looked up): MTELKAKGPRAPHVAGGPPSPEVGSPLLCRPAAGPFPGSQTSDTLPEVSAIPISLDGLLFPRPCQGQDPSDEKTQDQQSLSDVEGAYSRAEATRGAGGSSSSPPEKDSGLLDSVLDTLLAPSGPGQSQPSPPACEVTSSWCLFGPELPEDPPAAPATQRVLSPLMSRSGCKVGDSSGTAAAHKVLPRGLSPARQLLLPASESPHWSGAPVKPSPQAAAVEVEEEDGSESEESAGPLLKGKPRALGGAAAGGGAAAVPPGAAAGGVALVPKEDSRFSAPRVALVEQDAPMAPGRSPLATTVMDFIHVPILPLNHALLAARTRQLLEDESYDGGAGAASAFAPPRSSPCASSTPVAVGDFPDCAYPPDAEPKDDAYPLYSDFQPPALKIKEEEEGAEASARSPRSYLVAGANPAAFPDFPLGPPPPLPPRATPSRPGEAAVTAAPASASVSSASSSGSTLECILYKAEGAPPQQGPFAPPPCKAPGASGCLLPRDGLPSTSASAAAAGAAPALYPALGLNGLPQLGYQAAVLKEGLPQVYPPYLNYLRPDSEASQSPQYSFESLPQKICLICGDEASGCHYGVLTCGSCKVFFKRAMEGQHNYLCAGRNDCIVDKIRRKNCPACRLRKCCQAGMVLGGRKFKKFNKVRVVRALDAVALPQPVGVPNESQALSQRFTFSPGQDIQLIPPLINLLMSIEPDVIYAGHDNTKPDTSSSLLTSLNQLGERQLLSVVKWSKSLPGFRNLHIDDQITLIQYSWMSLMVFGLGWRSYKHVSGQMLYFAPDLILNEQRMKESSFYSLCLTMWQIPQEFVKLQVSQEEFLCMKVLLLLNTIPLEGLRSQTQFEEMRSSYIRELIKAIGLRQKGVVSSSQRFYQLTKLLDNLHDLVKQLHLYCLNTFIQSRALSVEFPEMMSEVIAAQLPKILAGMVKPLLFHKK
In short: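 Cells (PR-UAS-bla HEK 293T, GripTite) were plated in assay medium containing 2% charcoal-stripped FBS and incubated 6 hr. Test compounds in DMSO were added for 16 hr at 37C. FRET substrate was then loaded for 2 hr at room temperature before fluorescence reading.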

[10] = qHTS assay to identify small molecule antagonists of the progesterone receptor (PR) signaling pathway - cell viability counter screen (AID 1346798; active = well fitted curve in the direction sought with a large enough effect in the repeat runs; an effect the other way counts as inactive or inconclusive; also: series mostly up to about 92 µM; nearly all actives have a fitted effect of over 50% in size)
In short: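 Counter screen for cytotoxicity: viability of PR-UAS-bla HEK293T cells was measured with CellTiter-Glo luminescence following 16 hr compound exposure in the presence of R5020.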

[11] = qHTS assay to identify small molecule agonists of the progesterone receptor (PR) signaling pathway - cell viability counter screen (AID 1346799); also: nearly all actives have a fitted effect of over 45% in size
In short: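 Cells (PR-UAS-bla HEK293T) are plated at 3,000/well in 2% charcoal-stripped FBS medium, rested 6 hr, dosed and incubated 16 hr at 37C. CellTiter-Glo is then added and luminescence measured after 30 min at room temperature.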

[12] = qHTS assay to identify small molecule antagonists of the TGF-beta/Smad signaling pathway - cell viability counter screen (AID 1346824; active = well fitted curve in the direction sought with a large enough effect in the repeat runs; an effect the other way counts as inactive or inconclusive; also: nearly all actives have a fitted effect of over 50% in size)
In short: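 SBE-bla HEK 293T cells, incubated overnight, then compound plus 0.25 ng/mL TGF-beta1 (stock added) for 5 hr at 37 C. Viability was read in the same wells by CellTiter-Glo luminescence after 30 min at room temperature.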

[13] = qHTS assay to identify small molecule agonists of the TGF-beta/Smad signaling pathway - cell viability counter screen (AID 1346829; active = well fitted curve in the direction sought with a large enough effect in the repeat runs; an effect the other way counts as inactive or inconclusive; also: top concentration of the series differs between compounds; nearly all actives have a fitted effect of over 45% in size)
In short: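 Here the cytotoxicity of library compounds is measured in SBE-bla HEK 293T cells treated for 5 hr, using CellTiter-Glo added to wells already read for the beta-lactamase reporter.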

[14] = qHTS assay to identify small molecule agonists of the TGF-beta/Smad signaling pathway (AID 1346859; active = well fitted activation curve with a large enough effect in the signal ratio in the repeat runs, not every such curve was filed as active; the % refers to the signal ratio; also: series mostly up to about 77 µM)
In short: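 Reporter line: HEK 293T with stably integrated SBE-controlled beta-lactamase. Compound exposure lasts 5 hr at 37 C and 5% CO2; substrate loading follows for 2 hr at room temperature, with emission read at 460 and 530 nm.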

[15] = qHTS assay to identify small molecule agonists of the androgen receptor (AR) signaling pathway in the presence of an antagonist - cell viability counter screen (AID 1259379; active = well fitted curve in the direction sought with a large enough effect in the repeat runs; an effect the other way counts as inactive or inconclusive;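 also: MDA-kb2 human breast cancer cells carrying an MMTV luciferase reporter; series mostly up to about 92 µM; nearly all actives have a fitted effect of over 25% in size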)
In short: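 MDA-kb2 viability measured by CellTiter-Fluor fluorescence in the same wells as the luciferase signal; nilutamide 3.0uM final; 15-point compound titration; 16 hr at 37C.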

[16] = biological target: Estrogen receptor (Homo sapiens) (UniProt P03372); experiment: qHTS assay to identify small molecule agonists of the estrogen receptor alpha (ER-alpha) signaling pathway in the presence of an antagonist (AID 1259383); also: top concentration of the series differs between compounds; nearly all actives have a fitted effect of over 15% in size
Sequence of Estrogen receptor (Homo sapiens) (P03372 whole entry, looked up): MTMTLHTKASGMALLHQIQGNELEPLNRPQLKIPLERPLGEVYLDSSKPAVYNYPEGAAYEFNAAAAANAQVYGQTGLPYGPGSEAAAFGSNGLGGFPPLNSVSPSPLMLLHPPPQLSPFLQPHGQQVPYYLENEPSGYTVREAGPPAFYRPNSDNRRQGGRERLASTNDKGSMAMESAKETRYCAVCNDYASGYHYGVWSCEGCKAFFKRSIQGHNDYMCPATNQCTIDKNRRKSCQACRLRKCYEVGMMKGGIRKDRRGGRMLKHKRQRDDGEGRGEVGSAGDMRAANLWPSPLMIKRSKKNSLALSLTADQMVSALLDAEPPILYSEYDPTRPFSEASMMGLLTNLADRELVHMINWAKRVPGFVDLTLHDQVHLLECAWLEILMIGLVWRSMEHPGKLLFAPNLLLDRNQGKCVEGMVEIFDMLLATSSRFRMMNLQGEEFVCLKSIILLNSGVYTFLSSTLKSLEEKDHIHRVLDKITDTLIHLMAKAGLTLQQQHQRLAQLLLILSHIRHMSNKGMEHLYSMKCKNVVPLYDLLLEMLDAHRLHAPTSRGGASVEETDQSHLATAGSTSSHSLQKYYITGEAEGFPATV
In short: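 Quantitative HTS confirmation: compounds titrated at 15 concentrations onto estrogen-deprived VM7Luc4E2 cells carrying a four-ERE luciferase construct, with ICI-182,780 present at 10.0nM final. Signal is luminescence after 22hr exposure.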

[17] = biological target: Thyrotropin-releasing hormone receptor (Homo sapiens) (UniProt P34981); experiment: qHTS assay to identify small molecule antagonists of the thyrotropin-releasing hormone receptor (TRHR) signaling pathway (AID 1346877; active = well fitted inhibition curve with a large enough effect in the repeat runs, not every such curve was filed as active; also: series mostly up to about 51 µM)
Sequence of Thyrotropin-releasing hormone receptor (Homo sapiens) (P34981 whole entry, looked up): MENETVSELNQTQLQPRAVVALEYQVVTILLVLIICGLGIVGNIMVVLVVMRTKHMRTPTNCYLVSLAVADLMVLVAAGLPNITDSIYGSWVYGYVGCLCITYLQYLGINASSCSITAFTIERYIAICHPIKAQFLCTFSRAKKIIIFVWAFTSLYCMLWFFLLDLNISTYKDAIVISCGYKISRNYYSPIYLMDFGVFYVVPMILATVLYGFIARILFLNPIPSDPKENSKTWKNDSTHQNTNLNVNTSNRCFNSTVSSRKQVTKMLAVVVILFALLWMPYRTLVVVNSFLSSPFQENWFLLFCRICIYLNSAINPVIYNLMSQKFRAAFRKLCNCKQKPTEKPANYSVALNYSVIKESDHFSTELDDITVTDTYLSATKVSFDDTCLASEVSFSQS
In short: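 Overnight-plated (18 h, 37 °C) HEK293 cells expressing TRHR were dye-loaded 2 h, treated with compound, then stimulated with TRH at 1 nM final. Fluorescence intensity was captured every second for 3 min.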

[18] = biological target: Thyrotropin-releasing hormone receptor (Homo sapiens) (UniProt P34981); experiment: qHTS assay to identify small molecule agonists of the thyrotropin-releasing hormone receptor (TRHR) signaling pathway (AID 1346891);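 also: HEK293 cells expressing TRHR with calcium dye readout; series mostly up to about 58 µM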
In short: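 Cells: TRHR-Hek293, seeded and incubated 18 h. Dye loading: 2 h at 37 °C. Compound added from DMSO stock by pin tool. Read-out: kinetic calcium fluorescence over 3 min.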

[19] = biological target: Progesterone receptor (Homo sapiens) (UniProt P06401); experiment: qHTS assay to identify small molecule antagonists of the progesterone receptor (PR) signaling pathway (AID 1346795; active = well fitted inhibition curve with a large enough effect in the signal ratio in the repeat runs, not every such curve was filed as active; the % refers to the signal ratio)
In short: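 Antagonist mode: compounds tested against 1 nM (final) promegestone stimulation in HEK293T cells expressing PR-UAS-bla reporter, 16 hr at 37C, 5% CO2; beta-lactamase activity detected via B/G FRET substrate after 2 hr at room temperature.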

[20] = biological target: Androgen receptor (Homo sapiens) (UniProt P10275); experiment: qHTS assay to identify small molecule agonists of the androgen receptor (AR) signaling pathway in the presence of an antagonist (AID 1259381); also: nearly all actives have a fitted effect of over 15% in size
Sequence of Androgen receptor (Homo sapiens) (P10275 whole entry, looked up): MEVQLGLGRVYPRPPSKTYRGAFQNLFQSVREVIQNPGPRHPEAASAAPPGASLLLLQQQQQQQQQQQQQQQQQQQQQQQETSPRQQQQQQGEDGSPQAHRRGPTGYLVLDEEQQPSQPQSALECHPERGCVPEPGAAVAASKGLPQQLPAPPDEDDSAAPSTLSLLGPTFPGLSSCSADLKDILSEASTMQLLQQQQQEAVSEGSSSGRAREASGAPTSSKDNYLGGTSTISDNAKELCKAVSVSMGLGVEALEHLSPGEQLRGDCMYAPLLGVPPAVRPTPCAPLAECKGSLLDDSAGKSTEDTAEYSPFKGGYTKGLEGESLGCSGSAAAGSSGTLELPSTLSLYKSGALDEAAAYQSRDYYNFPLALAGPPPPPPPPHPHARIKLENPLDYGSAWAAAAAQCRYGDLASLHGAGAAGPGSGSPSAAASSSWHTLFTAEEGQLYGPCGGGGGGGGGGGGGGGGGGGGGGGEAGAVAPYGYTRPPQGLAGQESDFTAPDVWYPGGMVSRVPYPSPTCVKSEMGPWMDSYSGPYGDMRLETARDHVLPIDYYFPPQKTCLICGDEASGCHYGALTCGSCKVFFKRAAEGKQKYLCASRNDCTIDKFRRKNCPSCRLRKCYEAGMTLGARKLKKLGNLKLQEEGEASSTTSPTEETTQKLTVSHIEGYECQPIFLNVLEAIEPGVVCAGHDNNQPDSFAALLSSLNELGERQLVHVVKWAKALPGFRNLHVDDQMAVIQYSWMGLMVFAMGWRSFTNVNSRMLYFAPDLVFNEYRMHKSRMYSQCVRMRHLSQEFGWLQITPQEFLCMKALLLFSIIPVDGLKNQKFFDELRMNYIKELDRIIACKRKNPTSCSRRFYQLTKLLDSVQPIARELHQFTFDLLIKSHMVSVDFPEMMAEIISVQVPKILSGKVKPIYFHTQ
In short: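 Luminescent ONE-Glo read, 30min at room temperature, follows 16hr compound exposure (15 concentrations) of MDA-kb2 cells at 37C, 0% CO2, with nilutamide added at 3.0uM final.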

Measured: Potency

CS(=O)(=O)c1ccc(Cl)cc1
not listed: [15] | [16] | [17] | [18] | [19] | [20]
inactive: all other assays above

CCCCCCCCC(=O)O
not listed: [5] | [19] | [20]
inactive: all other assays above

CC/C(C)=N/O
not listed: [5] | [16] | [20]
inactive: all other assays above

O=C(O)Cc1c[nH]c2ccccc12
not listed: [15] | [16] | [17] | [18] | [19] | [20]
inactive: all other assays above

Cc1nnc(NS(=O)(=O)c2ccc(N)cc2)s1
not listed: [2] | [3] | [17] | [18]
inactive: all other assays above

CCOC(=O)c1ccc(O)cc1
not listed: [2] | [20]
inactive: all other assays above

CN1CCCC1=O
not listed: [6] | [7] | [15] | [20]
inactive: all other assays above

O=[N+]([O-])c1cc(C(F)(F)F)ccc1Cl
not listed: [15] | [16]
inactive: all other assays above

O=C1C(N(CO)C(=O)NCO)N(CO)C(=O)N1CO (configuration not stated)
not listed: [5] | [15] | [19] | [20]
inactive: all other assays above

O=C(Cl)c1ccc(C(=O)Cl)cc1
not listed: [15] | [19] | [20]
inactive: all other assays above

COc1c2ccoc2cc2oc(=O)ccc12
not listed: [15] | [19] | [20]
inactive: all other assays above

CC(=O)OC[C@H]1O[C@@](COC(C)=O)(O[C@H]2O[C@H](COC(C)=O)[C@@H](OC(C)=O)[C@H](OC(C)=O)[C@H]2OC(C)=O)[C@@H](OC(C)=O)[C@@H]1OC(C)=O
not listed: [5] | [16] | [20]
inactive: all other assays above

CC(O)CNCC(C)O (configuration not stated)
not listed: [2] | [3] | [17] | [18] | [20]
inactive: all other assays above

CCc1cccc(O)c1
not listed: [5] | [15] | [20]
inactive: all other assays above

C[Si](C)(C)N[Si](C)(C)C
not listed: [5] | [15] | [17] | [18] | [19] | [20]
inactive: all other assays above

Cc1cc(C)cc(O)c1
active: [1] 1.09 µM
not listed: [15] | [19] | [20]
inactive: all other assays above

CN=C(NC#N)NCCSCc1nc[nH]c1C
not listed: [15] | [19] | [20]
inactive: all other assays above
